Active and inactive are the calls of the source. How the source made its calls: active means hit-call score of the fitted dose curve at least 0.9, where 1 is the maximum; inactive means score below 0.9.
Columns and labels:
Conditions in all cases: mRNA level, 48 h; actives raise or lower the signal
[1] = read-out: ABC Transporter (ABCC3), ABCC3 (gene 8714); test: LTEA_HepaRG_ABCC3: Life Technologies and Expression Analysis (LTEA) Assay for ABC Transporter (ABCC3) using HepaRG (AID 2283462)
Method in brief: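 Differentiated human HepaRG cells exposed 48 h in serum-free induction medium, 0.5% DMSO vehicle, 8-point half-log series to 100 uM in duplicate. ABCC3 mRNA by qRT-PCR, normalised to ACTB, GAPDH, POLR2A; bidirectional fit vs DMSO.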

[2] = read-out: ABC Transporter (ABCB11), ABCB11 (gene 8647); test: LTEA_HepaRG_ABCB11: Life Technologies and Expression Analysis (LTEA) Assay for ABC Transporter (ABCB11) using HepaRG (AID 2283463)
Method in brief: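 Using HepaRG cultures held in 0.5% DMSO, chemicals were tested at half-log dilutions from 100 uM for 48 h. Induction or suppression of ABCB11 mRNA, normalized to ACTB, GAPDH and POLR2A, was fitted bidirectionally against vehicle.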

[3] = read-out: ABC Transporter (ABCC2), ABCC2 (gene 1244); test: LTEA_HepaRG_ABCC2: Life Technologies and Expression Analysis (LTEA) Assay for ABC Transporter (ABCC2) using HepaRG (AID 2283464)
Method in brief: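 Differentiated HepaRG cells in serum-free induction medium exposed 48 h to eight half-log concentrations up to 100 uM, 0.5% DMSO, in duplicate. ABCC2 mRNA measured by qRT-PCR (TaqMan, Fluidigm), normalized to ACTB, GAPDH and POLR2A. Fitted in both directions against DMSO.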

[4] = read-out: Broad substrate specificity ATP-binding cassette transporter ABCG2 (Homo sapiens) (UniProt Q9UNQ0); test: LTEA_HepaRG_ABCG2: Life Technologies and Expression Analysis (LTEA) Assay for ABC Transporter (ABCG2) using HepaRG (AID 2283465)
Method in brief: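 Gene expression of ABCG2 in HepaRG liver cells is quantified by qRT-PCR following 48 h exposure across an eight-point series topping at 100 uM. Values come from bidirectional fitting relative to DMSO vehicle.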

[5] = read-out: ATP-citrate lyase (ACLY), ACLY (gene 47); test: LTEA_HepaRG_ACLY: Life Technologies and Expression Analysis (LTEA) Assay for ATP-citrate lyase (ACLY) using HepaRG (AID 2283466)
Method in brief: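 ACLY expression changes in human HepaRG liver cells are quantified by qRT-PCR after 48 h exposure to test chemicals (maximum 100 uM, half-log steps). Values are fitted in both directions relative to 0.5% DMSO vehicle.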

[6] = read-out: Alkaline Phosphatase, Placental (ALPP) gene, ALPP (gene 250); test: LTEA_HepaRG_ALPP: Life Technologies and Expression Analysis (LTEA) Assay for Alkaline Phosphatase, Placental (ALPP) gene using HepaRG (AID 2283468)
Method in brief: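 HepaRG cells plated 48 h, then exposed in duplicate for 48 h in serum-free induction medium to 8-point half-log series from 100 uM in 0.5% DMSO. ALPP mRNA by TaqMan qRT-PCR, normalized to ACTB/GAPDH/POLR2A; bidirectional fit versus DMSO.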

[7] = read-out: Bcl-2 (BAD) gene, BAD (gene 572); test: LTEA_HepaRG_BAD: Life Technologies and Expression Analysis (LTEA) Assay for Bcl-2 (BAD) gene using HepaRG (AID 2283469)
Method in brief: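 Activity values reflect up- or down-regulation of BAD mRNA in human HepaRG hepatic cells treated 48 h in serum-free medium, with eight-point half-log dosing capped at 100 uM and 0.5% DMSO vehicle.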

[8] = read-out: Bcl-2 (BAX) gene, BAX (gene 581); test: LTEA_HepaRG_BAX: Life Technologies and Expression Analysis (LTEA) Assay for Bcl-2 (BAX) gene using HepaRG (AID 2283470)
Method in brief: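 Cells were thawed, plated for 48 h, moved to serum-free induction medium and dosed for 48 h (highest concentration 100 uM, half-log steps, 0.5% DMSO). Total RNA was then analysed for BAX expression by qRT-PCR.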

BCL2L11 (gene 10018) = test: LTEA_HepaRG_BCL2L11: Life Technologies and Expression Analysis (LTEA) Assay for Bcl-2 (BCL2L11) gene using HepaRG (AID 2283473)
Method in brief: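 Differentiated human HepaRG cells were exposed 48 h in serum-free induction medium to eight half-log concentrations up to 100 uM in 0.5% DMSO, in duplicate. BCL2L11 mRNA was quantified by TaqMan qRT-PCR, normalized to ACTB, GAPDH and POLR2A; induction or repression fitted versus DMSO.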

[9] = read-out: Apolipoprotein A-V (APOA5) gene, APOA5 (gene 116519); test: LTEA_HepaRG_APOA5: Life Technologies and Expression Analysis (LTEA) Assay for Apolipoprotein A-V (APOA5) gene using HepaRG (AID 2283474)
Method in brief: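 Differentiated HepaRG cells in serum-free induction medium, exposed 48 h in duplicate to eight half-log concentrations topping at 100 uM (0.5% DMSO). APOA5 mRNA by Fluidigm TaqMan qRT-PCR, normalized to ACTB, GAPDH and POLR2A; bidirectional fit versus DMSO.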

[10] = read-out: Apoptosis regulator Bcl-2 (Homo sapiens) (UniProt P10415); test: LTEA_HepaRG_BCL2: Life Technologies and Expression Analysis (LTEA) Assay for Bcl-2 gene using HepaRG (AID 2283475)
Method in brief: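 Plated human HepaRG cells are exposed to test chemicals for 48 h across eight concentrations from 100 uM downward in half-log steps (0.5% DMSO). BCL2 expression is then measured by qRT-PCR with housekeeping normalisation and fitted bidirectionally against vehicle.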

[11] = read-out: Bcl-2 (BID) gene, BID (gene 637); test: LTEA_HepaRG_BID: Life Technologies and Expression Analysis (LTEA) Assay for Bcl-2 (BID) gene using HepaRG (AID 2283476)
Method in brief: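 Cells are plated, cultured 48 h, switched to serum-free induction medium, then dosed 48 h (100 uM top, half-log steps, 0.5% DMSO). RNA is isolated and BID expression read by qRT-PCR.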

Caspase-3 (Homo sapiens) = Caspase-3 (Homo sapiens) (UniProt P42574); test: LTEA_HepaRG_CASP3: Life Technologies and Expression Analysis (LTEA) Assay for cysteine-aspartic acid protease (CASP3) using HepaRG (AID 2283477)
Sequence of Caspase-3 (Homo sapiens) (P42574 whole entry, looked up): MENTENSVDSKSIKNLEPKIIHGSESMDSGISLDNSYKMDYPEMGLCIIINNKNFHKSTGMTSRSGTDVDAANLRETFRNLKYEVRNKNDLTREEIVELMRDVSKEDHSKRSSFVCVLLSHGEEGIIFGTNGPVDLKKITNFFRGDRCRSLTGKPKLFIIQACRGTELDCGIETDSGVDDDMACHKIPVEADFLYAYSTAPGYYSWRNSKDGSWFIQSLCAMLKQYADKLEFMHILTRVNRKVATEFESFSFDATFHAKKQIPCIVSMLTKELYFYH
Method in brief: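 Differentiated HepaRG cells, plated 48 h, were treated in duplicate in serum-free induction medium for 48 h with eight half-log concentrations up to 100 uM in 0.5% DMSO. CASP3 mRNA measured by qRT-PCR, normalized to ACTB, GAPDH, POLR2A.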

[12] = read-out: Cytochrome P450 (CYP24A1), CYP24A1 (gene 1591); test: LTEA_HepaRG_CYP24A1: Life Technologies and Expression Analysis (LTEA) Assay for Cytochrome P450 (CYP24A1) using HepaRG (AID 2283478)
Method in brief: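 HepaRG cells plated 48 h, then exposed in duplicate in serum-free induction medium for 48 h to 8-point half-log series from 100 uM in 0.5% DMSO. CYP24A1 mRNA by Fluidigm qRT-PCR, normalized to ACTB, GAPDH, POLR2A; bidirectional fit versus DMSO.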

[13] = read-out: Cytochrome P450 (CYP1A2), CYP1A2 (gene 1544); test: LTEA_HepaRG_CYP1A2: Life Technologies and Expression Analysis (LTEA) Assay for Cytochrome P450 (CYP1A2) using HepaRG (AID 2283479)
Method in brief: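 Differentiated human HepaRG cells in serum-free induction medium exposed 48 hours in duplicate to 8 half-log concentrations from 100 uM, 0.5% DMSO. CYP1A2 mRNA quantified by qRT-PCR, normalized to ACTB, GAPDH and POLR2A; bidirectional fitting versus DMSO.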

[14] = read-out: cysteine-aspartic acid protease (CASP8), CASP8 (gene 841); test: LTEA_HepaRG_CASP8: Life Technologies and Expression Analysis (LTEA) Assay for cysteine-aspartic acid protease (CASP8) using HepaRG (AID 2283480)
Method in brief: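 Concentration-response in duplicate up to 100 uM (half-log steps, 0.5% DMSO) on differentiated HepaRG cultures for 48 h. Expression change of CASP8 mRNA is determined by TaqMan qRT-PCR with housekeeping-gene normalization.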

[15] = read-out: Cytochrome P450 (CYP2B6), CYP2B6 (gene 1555); test: LTEA_HepaRG_CYP2B6: Life Technologies and Expression Analysis (LTEA) Assay for Cytochrome P450 (CYP2B6) using HepaRG (AID 2283481)
Method in brief: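 Differentiated human HepaRG cells in serum-free induction medium, dosed in duplicate for 48 h over 8 half-log concentrations topping at 100 uM (0.5% DMSO). CYP2B6 mRNA measured by TaqMan qRT-PCR, normalized to ACTB, GAPDH, POLR2A; bidirectional fit versus DMSO.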

[16] = read-out: adenosine kinase (ADK) gene, ADK (gene 132); test: LTEA_HepaRG_ADK: Life Technologies and Expression Analysis (LTEA) Assay for adenosine kinase (ADK) gene using HepaRG (AID 2283471)
Method in brief: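 Following 48 h exposure of HepaRG cells in 0.5% DMSO (top concentration 100 uM, duplicate wells), ADK mRNA induction or suppression was measured by qRT-PCR, normalised to ACTB/GAPDH/POLR2A, and fitted bidirectionally relative to vehicle.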

[17] = read-out: Alpha-fetoprotein (AFP) gene, AFP (gene 174); test: LTEA_HepaRG_AFP: Life Technologies and Expression Analysis (LTEA) Assay for Alpha-fetoprotein (AFP) gene using HepaRG (AID 2283472)
Method in brief: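 Chemicals were tested on differentiated HepaRG cells for 48 hours at eight concentrations up to 100 uM, with 0.5% DMSO as vehicle. AFP expression was then quantified by qRT-PCR and analyzed for gain or loss relative to DMSO.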

Measured: AC50

Sequence of Broad substrate specificity ATP-binding cassette transporter ABCG2 (Homo sapiens) (Q9UNQ0 whole entry, looked up): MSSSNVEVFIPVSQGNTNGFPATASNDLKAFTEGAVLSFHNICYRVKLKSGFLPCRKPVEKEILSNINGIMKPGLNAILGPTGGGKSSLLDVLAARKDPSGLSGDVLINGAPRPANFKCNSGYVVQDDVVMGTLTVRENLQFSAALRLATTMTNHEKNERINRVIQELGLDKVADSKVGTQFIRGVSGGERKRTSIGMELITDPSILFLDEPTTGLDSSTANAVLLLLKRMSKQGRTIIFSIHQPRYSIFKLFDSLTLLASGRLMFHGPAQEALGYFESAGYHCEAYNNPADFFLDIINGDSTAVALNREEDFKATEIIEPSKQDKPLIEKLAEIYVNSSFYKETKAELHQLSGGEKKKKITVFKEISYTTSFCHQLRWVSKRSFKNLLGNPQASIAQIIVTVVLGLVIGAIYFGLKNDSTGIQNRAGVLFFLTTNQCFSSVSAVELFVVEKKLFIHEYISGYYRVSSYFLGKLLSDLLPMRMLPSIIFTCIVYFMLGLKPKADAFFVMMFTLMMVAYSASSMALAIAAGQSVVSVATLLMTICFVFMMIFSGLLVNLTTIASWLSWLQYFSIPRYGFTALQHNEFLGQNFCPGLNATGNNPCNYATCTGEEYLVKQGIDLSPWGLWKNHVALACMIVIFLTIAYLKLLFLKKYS
Sequence of Apoptosis regulator Bcl-2 (Homo sapiens) (P10415 whole entry, looked up): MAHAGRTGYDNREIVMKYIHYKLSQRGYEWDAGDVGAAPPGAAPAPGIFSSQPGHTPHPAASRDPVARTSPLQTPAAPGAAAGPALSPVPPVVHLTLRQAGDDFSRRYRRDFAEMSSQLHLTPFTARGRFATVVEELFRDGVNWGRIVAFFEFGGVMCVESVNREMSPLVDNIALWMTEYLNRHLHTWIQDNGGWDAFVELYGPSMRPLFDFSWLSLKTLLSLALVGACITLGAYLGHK

CCCCCc1ccc(N)cc1
inactive: [1] | [2] | [3] | [4] | [5] | [6] | [7] | [8] | BCL2L11 (gene 10018) | [9] | [10] | [11] | Caspase-3 (Homo sapiens) | [12] | [14]
active: [13] 30.3 µM | [15] 18.8 µM

CCCCCCCCOC(=O)c1cc(O)c(O)c(O)c1
inactive: [1] | [2] | [3] | [4] | [5] | [7] | [8] | [16] | [17] | BCL2L11 (gene 10018) | [9] | [10] | [11] | Caspase-3 (Homo sapiens) | [12] | [14] | [15]
active: [6] 11.5 µM | [13] 39.5 µM

CC(=O)N1CCN(c2ccc(OC[C@H]3CO[C@](Cn4ccnc4)(c4ccc(Cl)cc4Cl)O3)cc2)CC1
inactive: [7] | BCL2L11 (gene 10018) | [11] | Caspase-3 (Homo sapiens)
active: [1] 91.8 µM | [3] 31.1 µM | [4] 4.05 µM | [5] 1.23 µM | [8] 11.8 µM | [9] 17.8 µM | [10] 11.5 µM | [13] 26 µM | [14] 82.8 µM | [15] 12.7 µM

O=C1CCC(C2CCCCC2)CC1
active: [13] 72.5 µM
inactive: [1] | [2] | [3] | [4] | [5] | [6] | [7] | [8] | [17] | BCL2L11 (gene 10018) | [9] | [10] | [11] | Caspase-3 (Homo sapiens) | [12] | [14] | [15]

CC(C)(O)c1ccc(CNC(=O)c2cccnc2Oc2ccc3nonc3c2)cc1
inactive: [1] | [2] | [4] | [5] | [6] | [7] | [8] | [16] | [17] | BCL2L11 (gene 10018) | [9] | [10] | [11] | Caspase-3 (Homo sapiens) | [12] | [14]
active: [3] 50 µM | [13] 50 µM | [15] 0.987 µM

O=C1O[C@H]([C@@H](O)CO)C(O)=C1O
inactive: [1] | [2] | [3] | [4] | [5] | [6] | [7] | [8] | BCL2L11 (gene 10018) | [9] | [10] | [11] | Caspase-3 (Homo sapiens) | [12] | [13] | [14] | [15]

CC(C)(C)c1csc(-c2cc3cc(OCc4ccccc4CC(=O)O)ccc3o2)n1
inactive: [1] | [7] | [8] | [10] | [12] | [13] | [14]
active: [2] 15.8 µM | [3] 93.8 µM | [4] 15.8 µM | [5] 87.4 µM | [6] 24.4 µM | BCL2L11 (gene 10018) 18.8 µM | [9] 20 µM | [11] 75.7 µM | Caspase-3 (Homo sapiens) 77.7 µM | [15] 23.3 µM
